Source: PubChem BioAssay AID1347056 (Sanford-Burnham Center for Chemical Genomics, 2019)
Hit rate of the full screen: of about 360,000 compounds, about 3,600 (1%) were called active.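 The calls were made as follows: active = compounds whose plate-normalised and pattern-corrected inhibition of the luciferase reporter signal at the single screening dose is 50% or more; inactive = the rest.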 The list comes from a sample in which actives are over-represented; it also holds similar structures and randomly drawn compounds.

Experiment: inhibitors of TROY-driven NF-kB signaling, primary screen, Q293 LMP1-TROYcd cells, NF-kB luciferase, uHTS (AID 1347056)
Conditions: Q293 LMP1-TROYcd NF-kB luciferase reporter, 4 h; at 10 µM; hits give high values

inhibition, inactive:
NC(=NC(=O)c1ccccc1)N1CCOCC1 -4.29%, Cc1ccc(S(=O)(=O)N(C)c2nc3ccccc3n3c(C(C)C)nnc23)cc1 6.76%, CN(C)S(=O)(=O)c1ccc(Oc2ccc(S(=O)(=O)N(C)C)cc2)cc1 -1.31%, CCCN(CCC)S(=O)(=O)c1cc2c(cc1Br)CCN2C(=O)CC 22.4%, CCC1Oc2ccccc2N(CC(=O)NCCCN2CCN(CC)CC2)C1=O (configuration not stated) 1.63%, CC1CN(C(=O)c2ccccc2NS(=O)(=O)c2cccc([N+](=O)[O-])c2)CC(C)O1 (configuration not stated) 8.71%, CCC(CC)C(=O)Nc1ccc(S(=O)(=O)Nc2nccs2)cc1 -15.5%, O=C1C=CC(=O)N1c1ccc(N2CCCCC2)cc1 -3%, COC(=O)C1(S(=O)(=O)C2(C(=O)OC)CCCC2)CCCC1 10.4%, COc1ccc(-n2ncc3c(SCC(=O)NNC(C)=O)ncnc32)cc1 -14.8%, CCCn1c(C(Cc2ccccc2)NC(=O)COC)nc2ccccc21 (configuration not stated) -16.1%, COc1ccc(C)cc1S(=O)(=O)NCCc1ccccc1 10.5%, O=C(N[C@@H](Cc1c[nH]c2ccccc12)C(=O)O)OCC1c2ccccc2-c2ccccc21 -9.94%, Cc1ccc(CCN2CC(C(=O)O)CC2=O)cc1 (configuration not stated) -21.4%, Cn1c(=O)c2c(nc(Br)n2CCSc2nc3ccccc3o2)n(C)c1=O -10.2%, O=C(Nc1ncccc1O)c1ccc(S(=O)(=O)N2CCCCCC2)cc1 -10.3%, CN(C)c1nc(=Nc2cccc(Cl)c2)ss1 -31.5%, C[N+](C)(C)CCNC(=O)c1c[nH]c2ccccc12 -5.29%, CCn1c(C(C)NC(=O)c2ccc(C)cc2)n[nH]c1=S (configuration not stated) 21.8%, Cc1ccc(OCC(=O)c2cc(C)n(Cc3ccco3)c2C)c([N+](=O)[O-])n1 -2.73%, COc1ccc(CNC(=O)CN(c2ccc(OC)c(Cl)c2)S(=O)(=O)c2ccc(C)cc2)cc1 -0.8%

inhibition, active:
Cc1ccc(Cc2c(-c3ccc(C)cc3)nc3c4ccccc4ccn23)cc1 54.4%, OC[C@@H]1CN(Cc2ccc(-c3ccccc3)cc2)C[C@H](n2cnc3c(NC4CCCC4)ncnc32)O1 52.3%, CC(C)n1cnc2c(Nc3cccc(Cl)c3)nc(N(CCO)CCCO)nc21 50.8%, C(=N\Nc1ccc2ccccc2n1)/c1ccc2c(c1)OCO2 69.8%, O=c1c2c(nc3cc(-c4cccc(Cl)c4)[nH]n13)CCCC2 59.5%, CCOC(=O)c1c(C)[nH]c2c1-c1ccccc1C(=O)C2=O 63.1%
